# Assay results taken from PubChem BioAssay (NCI).
# About 79,000 compounds went through this panel and 15% of them were active in at least one assay; those are over-represented in the sample as a whole. Values without a mark were called inactive. Activity calls are given as the source filed them. No stated cut-off is given here; in the data, active means growth inhibition above about 70%; inactive means the rest.
# Key:
# [1] = NCI Yeast Anticancer Drug Screen. Data for the rad52 strain (AID 147);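 further: 0% = growth of vehicle-treated control cultures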; conditions: S. cerevisiae rad52 mutant growth inhibition, stronger effect = higher value
# How it was run: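 Growth of repair-deficient yeast cells was compared between compound-treated and vehicle-treated cultures to give percent inhibition.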
# [2] = NCI Yeast Anticancer Drug Screen. Data for the wt1 strain (AID 149);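 further: 0% = growth of vehicle-treated wt1 cultures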; conditions: S. cerevisiae wt1 strain (SPY 50644) growth inhibition, stronger effect = higher value
# How it was run: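 wt1 yeast, compound-treated; % growth inhibition vs vehicle control.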
# [3] = NCI Yeast Anticancer Drug Screen. Data for the mgt1 strain (AID 153); conditions: S. cerevisiae mgt1 mutant growth inhibition, stronger effect = higher value
# How it was run: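 Compounds were applied to mgt1 mutant yeast, and growth was then compared against vehicle-treated control cultures to give percent inhibition.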
# [4] = NCI Yeast Anticancer Drug Screen. Data for the rad50 strain (AID 155);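 further: 0% = growth of vehicle-only cultures of the same strain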; conditions: S. cerevisiae rad50 strain growth inhibition, stronger effect = higher value
# How it was run: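 Genetically altered yeast (DNA repair pathway); compound treatment; growth inhibition vs vehicle ctrl.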
# [5] = NCI Yeast Anticancer Drug Screen. Data for the mec2-1 strain (AID 157); conditions: S. cerevisiae mec2-1 strain, stronger effect = higher value
# How it was run: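 Compounds were applied to mec2-1 yeast cells. Their growth was then compared with that of vehicle-treated cultures to give growth inhibition.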
# [6] = NCI Yeast Anticancer Drug Screen. Data for the sgs1 mgt1 strain (AID 161);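 further: 0% = growth of cultures given vehicle only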; conditions: S. cerevisiae sgs1 mgt1 strain, stronger effect = higher value
# How it was run: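 Growth of a repair-deficient yeast mutant was monitored after compound treatment and expressed as inhibition relative to vehicle-treated cultures.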
# [7] = NCI Yeast Anticancer Drug Screen. Data for the CLN2oe strain (AID 163);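 further: 0% = growth of vehicle-only control cultures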; conditions: S. cerevisiae CLN2oe strain, stronger effect = higher value
# How it was run: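 Cells of an engineered yeast line with disturbed cell-cycle regulation are treated with compound. Inhibition of growth is then calculated relative to the vehicle-treated reference.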
# [8] = NCI Yeast Anticancer Drug Screen. Data for the cln2 rad14 strain (AID 165);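 further: 0% = growth equal to vehicle treated cultures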; conditions: S. cerevisiae cln2 rad14 strain, stronger effect = higher value
# How it was run: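 Strain: cln2 rad14 yeast, altered in cell cycle control and DNA damage repair. Read-out: growth inhibition vs vehicle.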
# [9] = NCI Yeast Anticancer Drug Screen. Data for the bub3 strain (AID 167); conditions: S. cerevisiae bub3 mutant strain, stronger effect = higher value
# How it was run: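 Yeast carrying a defined mutation is treated with each compound, and growth is compared with that of vehicle-exposed cells to give inhibition.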
# [10] = NCI Yeast Anticancer Drug Screen. Data for the wt2 strain (AID 169);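 further: 0% = growth of vehicle-treated yeast cultures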; conditions: S. cerevisiae wt2 strain growth inhibition, stronger effect = higher value
# How it was run: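 Growth of compound-treated yeast is measured and expressed as inhibition relative to vehicle-only controls.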
# [11] = NCI Yeast Anticancer Drug Screen. Data for the mlh1 strain (AID 171);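 further: 0% = growth of vehicle-treated control cultures of the same strain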; conditions: S. cerevisiae mlh1 strain growth inhibition, stronger effect = higher value
# How it was run: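 Test agents were incubated with yeast bearing a defined DNA damage repair or cell cycle control alteration; values are growth inhibition normalised to vehicle-treated cultures.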
# [12] = NCI Yeast Anticancer Drug Screen. Data for the sgs1 strain (AID 173);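 further: 0% = growth of vehicle-only control cultures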; conditions: S. cerevisiae sgs1 mutant, stronger effect = higher value
# How it was run: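 Strain with an altered DNA repair or cell cycle pathway exposed to compound. Growth then measured. Value = inhibition versus vehicle control.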
# [13] = NCI Yeast Anticancer Drug Screen. Data for the mlh1 rad18 strain (AID 175); conditions: S. cerevisiae mlh1 rad18 strain growth inhibition, stronger effect = higher value
# How it was run: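 A repair-deficient yeast strain is exposed to test compound, and growth is scored relative to vehicle-treated controls.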
# [14] = NCI Yeast Anticancer Drug Screen. Data for the rad18 strain (AID 177); conditions: S. cerevisiae rad18 mutant growth inhibition, stronger effect = higher value
# How it was run: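 DNA-repair-defective yeast; compound treatment; growth inhibition scored against vehicle.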
# [15] = NCI Yeast Anticancer Drug Screen. Data for the rad14 strain (AID 159);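 further: 0% = growth of vehicle-treated control cultures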; conditions: S. cerevisiae rad14 strain growth inhibition, stronger effect = higher value
# How it was run: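 Test compounds were applied to a repair-deficient yeast strain. Its growth was then compared with that of cultures given vehicle alone, and inhibition was expressed relative to those controls.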
# [16] = at 5.0 µM (retest, dose inferred, filed as 0.5)
# [17] = at 50.0 µM (retest, dose inferred, filed as 5.0)
structure (smiles),measurement,setting,value
Cc1ccc(CSC(N)=Nc2ccccc2)cc1C,growth inhibition,[1]; at 1.2 µM,20%
same,growth inhibition,[1]; at 3.7 µM,21%
same,growth inhibition,[1]; at 11.0 µM,21%
same,growth inhibition,[1]; at 33.0 µM,24%
same,growth inhibition,[1]; at 100.0 µM,30%
same,growth inhibition,[2]; at 1.2 µM,3%
same,growth inhibition,[2]; at 3.7 µM,13%
same,growth inhibition,[2]; at 11.0 µM,0%
same,growth inhibition,[2]; at 33.0 µM,4%
same,growth inhibition,[2]; at 100.0 µM,21%
same,growth inhibition,[3]; at 1.2 µM,6%
same,growth inhibition,[3]; at 3.7 µM,-1%
same,growth inhibition,[3]; at 11.0 µM,-8%
same,growth inhibition,[3]; at 33.0 µM,14%
same,growth inhibition,[3]; at 100.0 µM,81% (active)
same,growth inhibition,[4]; at 1.2 µM,9%
same,growth inhibition,[4]; at 3.7 µM,5%
same,growth inhibition,[4]; [16],5%
same,growth inhibition,[4]; at 11.0 µM,14%
same,growth inhibition,[4]; at 33.0 µM,22%
same,growth inhibition,[4]; [17],40%
same,growth inhibition,[4]; at 50.0 µM,61.5%
same,growth inhibition,[4]; at 100.0 µM,30%
same,growth inhibition,[5]; at 1.2 µM,-3%
same,growth inhibition,[5]; at 3.7 µM,10%
same,growth inhibition,[5]; [16],-11%
same,growth inhibition,[5]; at 11.0 µM,-11%
same,growth inhibition,[5]; at 33.0 µM,1%
same,growth inhibition,[5]; [17],-22%
same,growth inhibition,[5]; at 50.0 µM,24.2%
same,growth inhibition,[5]; at 100.0 µM,40%
same,growth inhibition,[6]; [16],-10%
same,growth inhibition,[6]; [17],38%
same,growth inhibition,[6]; at 50.0 µM,53.2%
same,growth inhibition,[7]; at 1.2 µM,6%
same,growth inhibition,[7]; at 3.7 µM,10%
same,growth inhibition,[7]; at 11.0 µM,-1%
same,growth inhibition,[7]; at 33.0 µM,7%
same,growth inhibition,[7]; at 100.0 µM,46%
same,growth inhibition,[8]; [16],-16%
same,growth inhibition,[8]; [17],14%
same,growth inhibition,[8]; at 50.0 µM,-4.5%
same,growth inhibition,[9]; at 1.2 µM,4%
same,growth inhibition,[9]; at 3.7 µM,5%
same,growth inhibition,[9]; [16],11%
same,growth inhibition,[9]; at 11.0 µM,-4%
same,growth inhibition,[9]; at 33.0 µM,14%
same,growth inhibition,[9]; [17],22%
same,growth inhibition,[9]; at 50.0 µM,80% (active)
same,growth inhibition,[9]; at 100.0 µM,34%
same,growth inhibition,[10]; at 1.2 µM,2%
same,growth inhibition,[10]; at 3.7 µM,-3%
same,growth inhibition,[10]; at 11.0 µM,-13%
same,growth inhibition,[10]; at 33.0 µM,-5%
same,growth inhibition,[10]; at 100.0 µM,66%
same,growth inhibition,[11]; at 1.2 µM,-7%
same,growth inhibition,[11]; at 3.7 µM,-12%
same,growth inhibition,[11]; at 11.0 µM,-6%
same,growth inhibition,[11]; at 33.0 µM,4%
same,growth inhibition,[11]; at 100.0 µM,66%
same,growth inhibition,[12]; at 1.2 µM,6%
same,growth inhibition,[12]; at 3.7 µM,0%
same,growth inhibition,[12]; at 11.0 µM,7%
same,growth inhibition,[12]; at 33.0 µM,19%
same,growth inhibition,[12]; at 100.0 µM,73% (active)
same,growth inhibition,[13]; [16],-5%
same,growth inhibition,[13]; [17],41%
same,growth inhibition,[13]; at 50.0 µM,42%
same,growth inhibition,[14]; at 1.2 µM,6%
same,growth inhibition,[14]; at 3.7 µM,-7%
same,growth inhibition,[14]; at 11.0 µM,2%
same,growth inhibition,[14]; at 33.0 µM,0%
same,growth inhibition,[14]; at 100.0 µM,31%
CC1(C)[C@@H]2CC[C@]1(C)[C@H](OC(=O)CSC#N)C2,growth inhibition,[1]; at 1.2 µM,0%
same,growth inhibition,[1]; at 3.7 µM,3%
same,growth inhibition,[1]; at 11.0 µM,20%
same,growth inhibition,[1]; at 33.0 µM,83% (active)
same,growth inhibition,[1]; at 100.0 µM,95% (active)
same,growth inhibition,[2]; at 1.2 µM,1%
same,growth inhibition,[2]; at 3.7 µM,4%
same,growth inhibition,[2]; at 11.0 µM,14%
same,growth inhibition,[2]; at 33.0 µM,61%
same,growth inhibition,[2]; at 100.0 µM,96% (active)
same,growth inhibition,[3]; at 1.2 µM,1%
same,growth inhibition,[3]; at 3.7 µM,2%
same,growth inhibition,[3]; at 11.0 µM,23%
same,growth inhibition,[3]; at 33.0 µM,90% (active)
same,growth inhibition,[3]; at 100.0 µM,98% (active)
same,growth inhibition,[4]; at 1.2 µM,1%
same,growth inhibition,[4]; at 3.7 µM,1%
same,growth inhibition,[4]; [16],-5%
same,growth inhibition,[4]; at 11.0 µM,20%
same,growth inhibition,[4]; at 33.0 µM,68%
same,growth inhibition,[4]; [17],98% (active)
same,growth inhibition,[4]; at 50.0 µM,99% (active)
same,growth inhibition,[4]; at 100.0 µM,96% (active)
same,growth inhibition,[5]; at 1.2 µM,4%
same,growth inhibition,[5]; at 3.7 µM,8%
same,growth inhibition,[5]; [16],8%
same,growth inhibition,[5]; at 11.0 µM,27%
same,growth inhibition,[5]; at 33.0 µM,86% (active)
same,growth inhibition,[5]; [17],98% (active)
same,growth inhibition,[5]; at 50.0 µM,98% (active)
same,growth inhibition,[5]; at 100.0 µM,97% (active)
same,growth inhibition,[15]; at 1.2 µM,-2%
same,growth inhibition,[15]; at 3.7 µM,-1%
same,growth inhibition,[15]; at 11.0 µM,12%
same,growth inhibition,[15]; at 33.0 µM,43%
same,growth inhibition,[15]; at 100.0 µM,97% (active)
same,growth inhibition,[6]; [16],28%
same,growth inhibition,[6]; [17],97% (active)
same,growth inhibition,[6]; at 50.0 µM,98.6% (active)
same,growth inhibition,[7]; at 1.2 µM,-3%
same,growth inhibition,[7]; at 3.7 µM,-1%
same,growth inhibition,[7]; at 11.0 µM,1%
same,growth inhibition,[7]; at 33.0 µM,47%
same,growth inhibition,[7]; at 100.0 µM,95% (active)
same,growth inhibition,[8]; [16],34%
same,growth inhibition,[8]; [17],91% (active)
same,growth inhibition,[8]; at 50.0 µM,94.8% (active)
same,growth inhibition,[9]; at 1.2 µM,2%
same,growth inhibition,[9]; at 3.7 µM,13%
same,growth inhibition,[9]; [16],14%
same,growth inhibition,[9]; at 11.0 µM,-19%
same,growth inhibition,[9]; at 33.0 µM,81% (active)
same,growth inhibition,[9]; [17],99% (active)
same,growth inhibition,[9]; at 50.0 µM,99% (active)
same,growth inhibition,[9]; at 100.0 µM,96% (active)
same,growth inhibition,[10]; at 1.2 µM,1%
same,growth inhibition,[10]; at 3.7 µM,5%
same,growth inhibition,[10]; at 11.0 µM,25%
same,growth inhibition,[10]; at 33.0 µM,89% (active)
same,growth inhibition,[10]; at 100.0 µM,97% (active)
